This note sets out measurements from PubChem BioAssay (NCATS).

Inconclusive results are not listed. The list shows a part of the results. Active and inactive are the calls of the source. Unless noted, calls follow the shape of the dose curve; as a rule, active = well fitted curve in the direction sought with a large enough effect; inconclusive = small, poorly fitted or top-dose-only effect, or another doubt; inactive = no such curve, though single readings can be large; an effect the other way counts as inactive or inconclusive.

In test [1] the target is Tyrosine-protein kinase Yes (Homo sapiens) (UniProt P07947). Briefly: qHTS for small molecule inhibitors of Yes1 kinase: Primary Screen (AID 686947). Also: nearly all actives have a fitted effect of over 60% in size. Also: potency is read from the fitted curve at half-maximal effect. In a few lines: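 ADP-Glo luminescence readout; final 4 nM Yes1, 0.1 mM ATP, 0.3 mg/mL poly(E4Y), Tris pH 7.5, MgCl2, DTT, Brij-35. 20 min compound preincubation, 60 min reaction at RT. Normalized to DMSO wells with and without enzyme.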

Test [2] can be described thus: qHTS for small molecule inhibitors of Yes1 kinase: Counter Assay (AID 686950).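 Also: no kinase present so only ADP-Glo detection of a fixed ADP amount is tested; luminescence from ADP-Glo reporting ADP in a fixed ATP and ADP mixture; 0% = DMSO wells with ATP plus ADP and -100% = ATP-only wells without ADP.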 In a few lines: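 Luminescence read-out from ADP-Glo quantifies a fixed ADP amount (0.02 mM ADP with 0.08 mM ATP) after 60 min at room temperature; signal is normalized between DMSO wells with ATP/ADP and with 0.1 mM ATP alone.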
In test [3] the target is DNA polymerase eta (Homo sapiens) (UniProt Q9Y253). The test is described as follows: qHTS for Inhibitors of Polymerase Eta: Confirmatory Assay for Cherry-picked Compounds (AID 720502). Also: potency is read from the fitted curve at half-maximal effect. The settings on record: Pol eta primer extension, TAMRA/BHQ fluorescence, 10 min. In a few lines: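 Enzyme at 10 nM is mixed with pin-transferred compound and left 15 min at room temperature. Substrate (50 nM final) is then added, and plates are read at 0 min and after 10 min.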
For orientation: qHTS replaces the single test concentration by a dilution series.

Test [4] in a line: qHTS profiling for inhibitors of Plasmodium falciparum (3D7) proliferation (AID 743322).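 Also: infected erythrocytes exposed to compound for 72 h before lysis; 100% = DMSO vehicle wells and 0% = 0.29 µM artemisinin.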 The settings on record: P. falciparum 3D7 proliferation; at 28.7 µM (top of the series). A digest of the protocol:
(§1)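 Erythrocytes infected with P. falciparum (0.3% parasitemia, 2.5% hematocrit) incubated with compounds 72 h at 37 C, 5% CO2. Lysis with saponin/Triton buffer containing SYBR Green I, overnight at room temperature in the dark; DNA fluorescence (485/535 nm) normalised to 0.29 uM artemisinin and DMSO.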

A short description of test [5]: qHTS profiling for inhibitors of Plasmodium falciparum (DD2) proliferation (AID 743323; call rule not given here). The settings on record: lower = more inhibition; at 28.7 µM (top of the series). In a few lines: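 P. falciparum Dd2-infected erythrocytes (0.3% parasitemia, 2.5% hematocrit) exposed 72 h at 37 C, 5% CO2. Lysis with SYBR Green, overnight at room temperature, fluorescence 485/535 nm; normalized to 0.29 uM artemisinin and DMSO.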

The nature of test [6]: qHTS profiling for inhibitors of Plasmodium falciparum (HB3) proliferation (AID 743324).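 Also: 100% = DMSO vehicle wells and 0% = artemisinin-treated control wells.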 The settings on record: Plasmodium falciparum HB3 blood-stage proliferation; at 28.7 µM (top of the series). In a few lines: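 P. falciparum HB3 grown in erythrocytes (0.3% parasitemia, 2.5% hematocrit final) with compound for 72 h at 37 C, 5% CO2. Parasite DNA detected by SYBR Green after saponin/triton lysis overnight; normalized to 0.29 uM artemisinin and DMSO.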

A short description of test [7]: qHTS profiling of the MIPE4 collection as inhibitors of Plasmodium falciparum (3D7) proliferation (AID 743344; call rule not given here;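 also: scaled between DMSO vehicle wells and 0.29 µM artemisinin as full inhibition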). The settings on record: P. falciparum 3D7 in erythrocytes, SYBR Green DNA fluorescence, 72 h; at 28.5 µM (top of the series). In a few lines: as §1
A short description of test [8]: qHTS profiling of the MIPE4 collection as inhibitors of Plasmodium falciparum (DD2) proliferation (AID 743345; call rule not given here). The settings on record: P. falciparum Dd2 in erythrocytes, SYBR Green DNA, 72 h; at 28.5 µM (top of the series). In a few lines:
as §1

The nature of test [9]: qHTS profiling of the MIPE4 collection as inhibitors of Plasmodium falciparum (DD2) proliferation (Rep 2) (AID 743346; call rule not given here). The settings on record: P. falciparum Dd2 in erythrocytes, SYBR Green DNA, 72 h; at 28.5 µM (top of the series). In a few lines:
as §1

A short description of test [10]: qHTS profiling of the MIPE4 collection as inhibitors of Plasmodium falciparum (HB3) proliferation (AID 743347; call rule not given here;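 also: plate controls were DMSO vehicle wells for no effect and artemisinin wells for full effect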). The settings on record: P. falciparum HB3 in erythrocytes, SYBR Green DNA, 72 h; at 28.5 µM (top of the series). In a few lines: as §1

Sequence of Tyrosine-protein kinase Yes (Homo sapiens) (P07947 whole entry, looked up): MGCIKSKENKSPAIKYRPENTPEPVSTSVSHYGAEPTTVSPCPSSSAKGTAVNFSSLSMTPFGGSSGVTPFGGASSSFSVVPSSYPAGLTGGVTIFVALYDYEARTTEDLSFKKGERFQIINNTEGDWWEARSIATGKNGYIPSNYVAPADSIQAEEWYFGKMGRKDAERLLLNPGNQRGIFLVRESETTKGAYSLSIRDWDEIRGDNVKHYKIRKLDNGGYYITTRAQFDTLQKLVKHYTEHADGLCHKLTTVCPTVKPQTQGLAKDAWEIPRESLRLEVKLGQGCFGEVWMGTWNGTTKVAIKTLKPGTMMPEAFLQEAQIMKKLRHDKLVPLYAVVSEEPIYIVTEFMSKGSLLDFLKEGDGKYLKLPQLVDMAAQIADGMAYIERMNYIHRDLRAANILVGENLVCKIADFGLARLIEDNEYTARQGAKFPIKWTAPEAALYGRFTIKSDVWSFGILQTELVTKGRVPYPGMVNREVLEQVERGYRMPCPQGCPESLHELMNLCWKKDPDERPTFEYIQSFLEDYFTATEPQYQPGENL
Sequence of DNA polymerase eta (Homo sapiens) (Q9Y253 whole entry, looked up): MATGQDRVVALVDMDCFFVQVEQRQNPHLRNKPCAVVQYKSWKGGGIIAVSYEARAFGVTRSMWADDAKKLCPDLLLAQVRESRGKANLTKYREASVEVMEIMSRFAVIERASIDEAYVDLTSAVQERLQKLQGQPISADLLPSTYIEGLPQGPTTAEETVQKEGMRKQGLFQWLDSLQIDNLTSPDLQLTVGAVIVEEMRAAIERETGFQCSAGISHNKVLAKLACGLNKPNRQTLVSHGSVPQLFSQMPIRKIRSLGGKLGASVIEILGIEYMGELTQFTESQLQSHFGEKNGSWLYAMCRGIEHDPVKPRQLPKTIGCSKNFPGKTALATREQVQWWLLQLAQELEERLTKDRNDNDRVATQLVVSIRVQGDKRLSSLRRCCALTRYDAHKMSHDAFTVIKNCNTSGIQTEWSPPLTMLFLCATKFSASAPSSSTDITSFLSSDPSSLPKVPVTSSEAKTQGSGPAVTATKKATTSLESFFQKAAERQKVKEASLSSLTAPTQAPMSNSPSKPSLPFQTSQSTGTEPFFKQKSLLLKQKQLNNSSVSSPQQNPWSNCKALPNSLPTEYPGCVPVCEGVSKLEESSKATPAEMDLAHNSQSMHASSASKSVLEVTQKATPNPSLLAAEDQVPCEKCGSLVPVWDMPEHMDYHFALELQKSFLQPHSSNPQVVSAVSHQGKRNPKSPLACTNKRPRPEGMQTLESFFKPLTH

`COC(=O)Nc1nc2ccc(Oc3ccc(NC(=O)Nc4cccc(Cl)c4)cc3)cc2[nH]1`: in test [1], the Potency entry is “inactive”. Also, the compound was classed as inactive in test [2].

For `COc1ccc(-c2nn3ncccc3c2-c2ccnc(Nc3ccc4c(c3)OCCO4)n2)cc1`, the Potency in test [1] was 29.2 nM (active). For the same compound, the result in test [2] was inactive.

Turning to `COc1cccc(-n2cnc3c(NN=Cc4ccncc4)ncnc32)c1`, in [1], the Potency is 582 nM (active). For the same compound, the compound was called inactive in test [2].

Consider `O=C1Nc2ccc(-c3cccnc3)cc2C1=Cc1cc(Br)c(O)c(Br)c1`, for which, in test [1], the Potency is 412 nM (active). In addition, the call in test [2] was inactive.

For the compound `c1ccc(-c2nc3n(c2-c2ccc4c(c2)OCO4)CCC3)nc1`, in test [1], the Potency entry was “inactive”. In addition, the compound was classed as inactive in test [2].

With `CCNC(=O)OC1CNC(C#Cc2cc3ncnc(Nc4ccc(OCc5cccc(F)c5)c(Cl)c4)c3s2)C1` (stereo unspecified), in test [1], the Potency was 8230 nM (active). For the same compound, in [2], the call was inactive.

As for `CCn1c(-c2nonc2N)nc2cncc(C(=O)N3CCC(N)C3)c21` (stereo unspecified), the Potency entry in [1] was “inactive”. The outcome in [2] was inactive.

Take `FC(F)(F)CNc1nccc(-c2cnn3ncccc23)n1`: the Potency entry in [1] was “inactive”. The compound was classed as inactive in test [2].

Regarding `CC(C)=Cc1cccc2[nH]c(O)c(N=Nc3ccc(S(N)(=O)=O)cc3)c12`, the Potency entry in test [1] is “inactive”. The result in test [2] was inactive.

With `NS(=O)(=O)c1cccc(-c2cc3ccncc3cc2OCc2ccccc2)c1`, in test [1], the Potency result was “inactive”. The compound was called inactive in [2].

With `CC(C)COC(=O)c1ccc2[nH]c(O)c(C=Nc3ccc(S(N)(=O)=O)cc3)c2c1`, the Potency in [1] was 9230 nM (active). In addition, the compound was classed as inactive in test [2].

Take `c1ccc(Oc2ccc(Nc3ncc(-c4ccccc4)o3)cc2)cc1`: in test [1], the Potency entry is “inactive”. Moreover, the compound was called inactive in test [2].

As to `CC(C)c1ccc2c(N=Nc3ccc(S(N)(=O)=O)cc3)c(O)[nH]c2c1`, in test [1], the Potency result is “inactive”. In test [2], the outcome was inactive.

In the case of `COc1cc2ncn(-c3cc(OCc4ccccc4C(F)(F)F)c(C(=O)N(C)C)s3)c2cc1OC`, the Potency in [1] was 7330 nM (active). Further, the outcome in test [2] was inactive.

As to `c1ccc(COc2ccc(Nc3ncnc4ccc(-c5ccco5)cc34)cc2)cc1`, the Potency in test [1] was 3680 nM (active). In addition, the outcome in [2] was inactive.

With `CN1CCN(C(=O)c2ccc(NC(=O)Nc3ccc(N(C)c4ccnc(Nc5ccc(CS(C)(=O)=O)cc5)n4)cc3)cc2)CC1`, the Potency in test [1] is 14600 nM (active). The compound was classed as inactive in [2].

With `NS(=O)(=O)c1ccc(Nc2cc(-c3ccc(O)c(F)c3)[nH]n2)cc1`, the Potency in [1] was 5820 nM (active). The result in test [2] was inactive.

For the compound `COc1cc2ncn(-c3cc(OCc4cccs4)c(C(N)=O)s3)c2cc1OC`, the Potency in test [1] is 1840 nM (active). Also, the call in [2] was inactive.

In the case of `Cc1ccc2c(-c3ccnc(Nc4ccccc4)n3)c(-c3ccc(F)cc3)nn2n1`, the Potency in test [1] was 116 nM (active). Further, the compound was classed as inactive in test [2].

Turning to `CN1CCN(CCCNc2nc3ccc(Oc4ccc(NC(=O)Nc5cc(C(F)(F)F)ccc5F)cc4)cc3[nH]2)CC1`, the Potency result in test [1] is “inactive”. In addition, the result in test [2] was inactive.

`COc1c(C(N)=O)cc(-c2ccc(Cl)cc2)cc1-c1ccc(S(N)(=O)=O)cc1`: the Potency in test [1] is 10400 nM (active). The compound was called inactive in [2].

Take `Nc1nc(-c2ccc(F)cc2)c(-c2ccc3ncccc3n2)s1`: the Potency in test [1] is 463 nM (active). Also, in test [2], the call was inactive.

For `COc1ccc(-c2nn3ncccc3c2-c2ccnc(Nc3cccc(C(F)(F)F)c3)n2)cc1`, the Potency in test [1] was 582 nM (active). For the same compound, the compound was called inactive in [2].

For `NC(=O)c1cccc(Nc2nccc(Nc3cccc4[nH]ncc34)n2)c1`, the Potency in test [1] was 29.2 nM (active). Also, the outcome in test [2] was inactive.

`CN(c1ccc(NC(=O)NCCN2CCOCC2)cc1)c1ccnc(Nc2ccc(CS(C)(=O)=O)cc2)n1`: in [1], the Potency is 11600 nM (active). Further, the outcome in test [2] was inactive.

Consider `COc1ccc(-c2nn3ncccc3c2-c2ccnc(Nc3ccc(Cl)c(C(F)(F)F)c3)n2)cc1`, for which the Potency in test [1] is 3680 nM (active). For the same compound, the result in [2] was inactive.

Take `COc1ccc(-c2nn3ncccc3c2-c2ccnc(Nc3ccc(F)c(F)c3)n2)cc1`: in [1], the Potency was 328 nM (active). Besides, the result in test [2] was inactive.

Take `CCn1c(-c2nonc2N)nc2cncc(C(=O)N3CCNCC3)c21`: in test [1], the Potency was 1460 nM (active). Further, the result in test [2] was inactive.

In the case of `Cc1ccc(NC(=O)c2cc(-c3ccc(C)o3)nc3ccccc23)nc1`, the Potency in test [3] was 75700 nM (active).

`CCOc1ccc(F)cc1C1(O)C(N)=Nc2ccc(Cl)cc21` (stereo unspecified): the remaining parasite growth % (stronger effect = lower value) in test [4] was found to be 0.18%. The activity, percent of control in [5] was found to be 0.185%. Also, the remaining proliferation (% of control), lower = more inhibition in test [6] came to 1.54%. In addition, in [7], the parasite growth, % of DMSO control amounted to 5.08%. Besides, the parasite growth remaining, % of DMSO control (lower = more inhibition) in test [8] came out at 6.08%. This compound gave a parasite growth, % of control (lower = inhibition) in test [9] of 8.34%. Further, the growth, % of control in test [10] came to 5.81%.

As for `O=C([C@H](Cc1ccc(O[S+](=O)([O-])c2cccnc2)cc1)N[S+](=O)([O-])c1cccnc1)N1CCN(c2ccccc2)CC1`, the remaining parasite growth % (stronger effect = lower value) in test [4] amounted to 15.8%. Moreover, the activity, percent of control in [5] came out at 16.7%. This compound also showed a remaining proliferation (% of control), lower = more inhibition in test [6] of 3.22%.

In turn, `COc1cc(C)c2c(Oc3cccc(C(F)(F)F)c3)c(OC)cc(NCCCC(C)N)c2n1` (stereo unspecified) showed a parasite growth, % of DMSO control in test [7] of 3.66%. This compound also gave a parasite growth remaining, % of DMSO control (lower = more inhibition) in test [8] of 6.22%. For the same compound, the parasite growth, % of control (lower = inhibition) in test [9] stood at 16%. The compound also displayed a growth, % of control in test [10] of 2.71%.

In the case of `C[C@H]1Cc2c([nH]c3cc(Cl)c(F)cc23)[C@@]2(N1)C(=O)Nc1ccc(Cl)cc12`, the remaining parasite growth % (stronger effect = lower value) in test [4] is -1.02%. The activity, percent of control in test [5] is -0.226%. In addition, the remaining proliferation (% of control), lower = more inhibition in [6] came out at 0.369%. In [7], this compound yielded a parasite growth, % of DMSO control of 5.02%. In test [8], this compound showed a parasite growth remaining, % of DMSO control (lower = more inhibition) of 6.27%. Also, the parasite growth, % of control (lower = inhibition) in test [9] came out at 33.6%. Also, in test [10], the growth, % of control came out at 7.99%.

Consider `O=C([C@@H](Cc1ccc(O[S+](=O)([O-])c2cccc3cccnc23)cc1)N[S+](=O)([O-])c1cccc2cccnc12)N1CCN(c2ccccc2)CC1`, for which the remaining parasite growth % (stronger effect = lower value) in test [4] was 0.884%. Besides, the activity, percent of control in test [5] came to 3.45%. Moreover, in test [6], the remaining proliferation (% of control), lower = more inhibition was 1.75%.
